Test results reported in PubChem BioAssay AID590 (National Center for Advancing Translational Sciences (NCATS), 2007).
About 6,500 (11%) of roughly 59,000 compounds were called active. Roughly 15% stayed inconclusive and do not appear here. No stated cut-off is given here; in the data, active means max dye-equivalent concentration above about 10 nM; inconclusive means mostly about 1.1 nM to 9.6 nM; inactive means weaker than that. Many of the other results were omitted from the sample, so actives are more common in it than they were. Some compounds were tested as several samples or in several runs, with calls that do not always agree.

Experiment: qHTS Assay for Spectroscopic Profiling in A350 Spectral Region
Conditions: Compound autofluorescence, 340/450 nm, Alexa 350 dye-equivalents; hits give high values

| Structure (SMILES) | max dye-equivalent concentration | outcome |
| --- | --- | --- |
| Cc1cc(C(=O)NCCCc2ccccc2)no1 | inactive |  |
| CC(=O)Nc1cccc(-c2cnc3ccccc3n2)c1 | inactive |  |
| CCn1c(SCC(=O)Nc2ccc3c(c2)OCCO3)nc2c(c1=O)SC(C)C2 (stereo not given) | inactive |  |
| Cn1nc(-c2ccc(N3CCOCC3)c(NC(=O)c3ccccc3)c2)c2ccccc2c1=O | inactive |  |
| COc1ccccc1-n1cnc2cc(C(=O)NCC3CCCO3)ccc21 (stereo not given) | inactive |  |
| Cc1nnc(N(Cc2ccco2)C(=O)c2ccno2)s1 | inactive |  |
| COc1ccccc1N1CCN(Cc2nnnn2CCc2ccccc2)CC1 | inactive |  |
| COC(=O)c1ccccc1NC(=O)CN(Cc1ccccc1)S(C)(=O)=O | inactive |  |
| Cc1nc2cnc(N3CCNCC3)nc2n(CCc2ccccc2)c1=O | 60 nM (active) |  |
| CC(=O)NC(C)c1nc2ccccc2n1Cc1ccccc1F (stereo not given) | inactive |  |
| O=C(O)CCCc1ccccc1 | inactive |  |
| CN1c2ccccc2-c2nc3ccccc3n2C1c1ccco1 (stereo not given) | 3400 nM (active) |  |
| COCCn1c(=O)c(CCc2ccccc2)nc2cncnc21 | 88 nM (active) |  |
| COc1ccccc1Nc1ncc(C(C)=O)c(C)n1 | inactive |  |
| O=C(NC12CC3CC(CC(C3)C1)C2)N1CCCC(CO)C1 (stereo not given) | inactive |  |
| CCNc1nc(NCC)nc(N(C)n2cnnc2)n1 | inactive |  |
| Fc1ccccc1OCCSc1nc2ccccc2o1 | inactive |  |
| O=C(O)Cc1ccc(-c2ccccc2)cc1 | 47 nM (active) | inactive |
| CCOc1cccc(NC(=O)C2CCCN(S(=O)(=O)c3ccc(OC)cc3)C2)c1 (stereo not given) | inactive |  |
| COc1ncc2nc(-c3ccc(Cl)cc3)c(=O)n(C)c2n1 | 34 nM (active) |  |
| NC(=O)CSc1oc(-c2cccs2)nc1S(=O)(=O)c1ccccc1 | inactive |  |
| CN1CCN(S(=O)(=O)c2ccc3[nH]cc(C(=O)O)c(=O)c3c2)CC1 | 12 nM (active) |  |
| Cc1ccccc1-c1nc(N(C)Cc2ccco2)c2ccccc2n1 | inactive |  |
| Cn1c(SCC(=O)Nc2cccc(NC(=O)c3cccs3)c2)nnc1-c1ccncc1 | inactive |  |
| CCN(CC)P(=O)(C(NC(=O)OC)C(F)(F)C(F)(F)C(F)(F)C(F)F)N(CC)CC (stereo not given) | inactive |  |
| Cc1cccc(Cn2c(N3CCN(c4ccccc4)CC3)nc3c2c(=O)n(C)c(=O)n3C)c1 | inactive |  |
| COc1ccc(C2N=C(N)N=C(N)N2c2ccccc2)cc1OC (stereo not given) | inactive |  |

| Structure (SMILES) | max dye-equivalent concentration | outcome |
| --- | --- | --- |
| O=C(Nc1ccccc1)Nc1ccccc1C(=O)NCc1ccco1 | inactive |  |
| COc1ccc(CC(=O)Nc2ccc3c(c2)CCC3)cc1S(=O)(=O)N1CCOCC1 | inactive |  |
| CC(=NCC1CCCO1)c1c(O)[nH]c(=O)[nH]c1=O (stereo not given) | inactive |  |
| CCCCNC(=O)c1ccccc1NC(=O)c1ccccc1N(C)S(C)(=O)=O | inactive |  |
| COc1ccccc1N(C(=O)Cn1nnc2ccccc21)C(C(=O)NCc1ccco1)c1ccc(C)o1 (stereo not given) | inactive |  |
| O=C(NC1CC2CCCC(C1)N2C(=O)N1CCCCC1)C1CCCCC1 (stereo not given) | inactive |  |
| O=C(Nc1ccc2c(c1)OCCO2)c1ccncc1 | inactive |  |
| CC(=O)N1CCN(C(=O)Nc2cccc(C(F)(F)F)c2)CC1 | inactive |  |
| COCc1nc2ccccc2n1Cc1ccccc1Br | inactive |  |
| COc1ccc(CCNC(=O)C2CCN(c3nn4c(=O)cc(C)nc4s3)CC2)cc1OC | inactive |  |
| c1csc(CN2CCN(Cc3cccs3)C2c2cccs2)c1 | inactive |  |
| Cc1c(NC(=O)c2cccnc2)c(=O)n(-c2ccccc2)n1C | inactive |  |
| Cn1c(-c2ccc(F)cc2)cnc1SCC(=O)NCc1ccco1 | inactive |  |
| O=C1NC(c2ccncc2)Nc2sc3c(c21)CCCC3 (stereo not given) | 58 nM (active) |  |
| CN1CCN(S(=O)(=O)c2ccc(NC(=O)C3CCCO3)cc2)CC1 (stereo not given) | inactive |  |
| Nc1cc(=O)nc(SCc2ccccc2)n1Cc1ccco1 | inactive |  |
| CCc1c(C)sc(NC(=O)c2ccc(Br)o2)c1C(=O)OC | 190 nM (active) |  |
| CC1(C)CC(=O)NC=C(c2ccccc2)C1 | inactive |  |
| COc1ccc(C2OC(=O)CC2C(=O)NC(C)C)cc1 (stereo not given) | inactive |  |
| CCOC(=O)Nc1ccc2c(c1)N(C(=O)CN1CCN3CCCC3C1)c1ccccc1CC2 (stereo not given) | inactive |  |
| CCCCC(=O)Nc1ccc2c(c1)OCCO2 | inactive |  |
| COCCCNC(=O)Cn1cc(C(=O)C2CC2)c2ccccc21 | inactive |  |
| COC(=O)N1CCC2(CCCN(c3ccncc3)C2)CC1 | inactive |  |
| C=CCNc1nnc(SCC(=O)N2CCCCC2)c2ccccc12 | 15 nM (active) |  |
| O=C(O)Cc1ccc(NC(=O)c2cccs2)cc1 | inactive |  |
| COC(=O)c1sc(=S)n(-c2ccccc2)c1N | inactive |  |
| Cc1ccc(NC2=NC(c3ccccc3)n3c(nc(C)cc3=O)N2)cc1 (stereo not given) | inactive |  |
